This note sets out measurements from PubChem BioAssay AID1671192 (National Center for Advancing Translational Sciences (NCATS), 2021).

Results filed as inconclusive are left out. Active and inactive are the calls of the source. The call rests on the fitted dose curve; in most records, active means well fitted curve in the direction sought with a large enough effect; inconclusive means small, poorly fitted or top-dose-only effect, or another doubt; inactive means no such curve, though single readings can be large or run the other way.

The target in this assay is Polyunsaturated fatty acid lipoxygenase ALOX15 (Homo sapiens) (UniProt P16050). Nature of the assay: Counterscreen qHTS for inhibitors of human arachidonate 12S-lipoxygenase (ALOX12): ALOX15 Assay. The conditions noted are these: purified ALOX15 enzyme activity; series mostly up to 110 µM. An excerpt: Assay Provider: Theodore R. Holman Ph.D.
Sequence of Polyunsaturated fatty acid lipoxygenase ALOX15 (Homo sapiens) (P16050 whole entry, looked up): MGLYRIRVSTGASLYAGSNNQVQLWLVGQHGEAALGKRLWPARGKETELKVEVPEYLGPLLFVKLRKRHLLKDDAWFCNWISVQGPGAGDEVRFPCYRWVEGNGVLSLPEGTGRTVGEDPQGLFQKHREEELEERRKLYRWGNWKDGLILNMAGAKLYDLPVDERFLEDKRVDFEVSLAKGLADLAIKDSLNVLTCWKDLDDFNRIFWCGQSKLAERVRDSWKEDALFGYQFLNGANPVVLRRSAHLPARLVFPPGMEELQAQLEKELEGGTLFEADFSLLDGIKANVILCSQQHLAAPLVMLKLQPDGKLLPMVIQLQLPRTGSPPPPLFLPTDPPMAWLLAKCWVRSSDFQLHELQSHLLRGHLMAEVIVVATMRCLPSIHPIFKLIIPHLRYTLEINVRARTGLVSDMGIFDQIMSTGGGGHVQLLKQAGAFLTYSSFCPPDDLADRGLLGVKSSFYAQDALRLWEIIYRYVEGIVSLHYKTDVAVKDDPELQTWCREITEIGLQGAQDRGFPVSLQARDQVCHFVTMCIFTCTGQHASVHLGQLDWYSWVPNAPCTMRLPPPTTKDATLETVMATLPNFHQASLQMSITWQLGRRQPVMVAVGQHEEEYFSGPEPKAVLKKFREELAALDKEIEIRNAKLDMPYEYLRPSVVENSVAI
University of California, Santa Cruz, California
Human lipoxygenase 12hLO is a member of the closely related lipoxygenase family of enzymes which catalyze the site-specific oxidation of arachidonic acid to various hormone precursor molecules and as such is a candidate for drug development in a variety of disease areas, such as cancer and inflammation. Inhibition of 12hLO activity was screened by utilizing arachidonic acid as a substrate. The extent of hydroperoxide product formation was measured by a secondary chromogenic reaction in which xylenol orange (XO, Sigma-Aldrich, cat. number 39,818-7) reacts with the ferric ions produced from the reaction between the hydroperoxide and ferrous ions. The Fe (III)-XO complex is characterized with red-shifted absorbance at 560 nm. A purified preparation of human 12hLO was supplied by Dr. Holman laboratory, University of California, Santa Cruz.
An assay against arachidonate 15-lipoxygenase (ALOX15) was developed to assess selective inhibition against ALOX12. Desired compounds would show potent inhibition against ALOX12 and minimal to no inhibition against ALOX15.
SEQUENCE No. (e.g., 1, 2, 3, etc.); PARAMETER (e.g., Cells, Incubation, Reagent, etc.); VALUE; DESCRIPTION
1; Enzyme; 3 uL; 40 nM ALOX15 (15hLO-1) enzyme solution dispensed in 1536-well Greiner black, clear bottom plates.
2; Compound; 23 nL; compounds and controls were added.
3; Incubate; 15 min; room temperature.
4; Substrate; 1 uL; 50 uM arachidonic acid (final concentration).
5; Incubate; 30 min; room temperature.
6; Reagent; 4 uL; Fe-XO solution was added to each well.
8; Incubation; 30 min; room temperature
9; Detector; absorbance; Read 1 at 405 nm absorbance using ViewLux (PerkinElmer) CCD imager.
10; Detector; absorbance; Read 2 at 573 nm absorbance using ViewLux (PerkinElmer) CCD imager.
NOTES (numbers refer to sequence above)
1; 40 nM ALOX15 (final concentration) in buffer solution (25 mM Hepes, 0.01% Triton X-100, pH 7.5) was dispensed in columns 1, 2, 5 - 48. Column 1 is neutral (100% activity). Buffer only was dispensed in columns 3 and 4 as no enzyme negative controls. The plates were covered with metal lids with gas-exchange holes.
2; Compounds were pin transferred via a Kalypsys Pin Tool (Wako USA) in column 5 - 48. Control compound was transferred in column 2, titration of nordihydroguaiaretic acid (NDGA, Sigma-Aldrich, N5023) with top concentration of 10 mM in DMSO then 1:2 dilution in duplicate. Dilution factor of 23 nL into 4 uL final assay volume.
3; Covered assay plates were incubated for 15 min at room temperature.
4; Substrate was added to start the reaction; 50 uM arachidonic acid (Sigma-Aldrich, St. Louis, MO) was dispensed throughout the plate.
6; Chromogenic detection reagent solution (divalent iron/xylenol orange, Fe-XO) was added to each well: 200 uM xylenol orange, 300 uM ferrous ammonium sulfate prepared freshly in 50 mM sulfuric acid.
9, 10; Two absorbance readouts were obtained at 405 nm and at 573 nm using a ViewLux high-throughput CCD plate imager (PerkinElmer). The 573 to 405 (Read 2 / Read 1) absorbance ratio was used to compute reaction progress.
(In general: A counterscreen serves to expose hits that act by an unwanted route or on another target.)
Turning to `COc1ccc(N2CC3CCC(C2)N3C(=O)NC(C)C)cc1`, the call was inactive.

`CN1CC(=O)N(C2CCCNCC2)Cc2c1ncnc2N1CCCC(F)C1` (stereo not given): the compound was called inactive.

As to `O=C(O)c1cccc(-c2ccsc2)c1`, the outcome was inactive.

In the case of `Cn1cccc1CN1CCCCC12Cc1ccccc1CNC2=O` (stereo not given), the compound was classed as inactive.

For the compound `CCOCCNc1ncnc2c1CN(C1CCNCC1)C(=O)CN2C`, the compound was called inactive.

Regarding `CC(C)C(=O)N1Cc2ccccc2CC2(CCCCN2CC2CCNC2)C1` (stereo not given), the outcome was inactive.

Consider `CC(CO)Nc1ncnc2c1CN(C1CCCNCC1)C(=O)CN2C` (stereo not given), for which the call was inactive.

Take `CN1CC(=O)N(C2CCCNCC2)Cc2c1ncnc2N1CCN(Cc2ccccc2)CC1` (stereo not given): the compound was classed as inactive.

Regarding `CCNc1ncnc2c1CN(C1CCNC1)C(=O)CN2C` (stereo not given), the compound was classed as inactive.

Take `CC(C)Cc1ccc(CN2CCC3(Cc4ccccc4CNC3=O)C2)cc1` (stereo not given): the call was inactive.

As for `O=C(O)c1cccc(-c2cncc(C(=O)O)c2)c1`, the compound was classed as inactive.

Consider `NC(Cc1ccccc1)C(=O)N1CCC2(CC1)CN(C(=O)c1ccc(Cl)cc1)CCO2` (stereo not given), for which the call was inactive.

Turning to `FC(F)(F)c1ccc(N2C3CCC2CN(Cc2cccs2)C3)cc1`, the outcome was inactive.

Consider `Cc1ccc(CN2CC3ON=C(C(=O)O)C3C2)cc1` (stereo not given), for which the compound was classed as inactive.

In the case of `O=C(c1ccccc1F)N1CC(Oc2ccc3c(c2)OCO3)C1`, the result was inactive.

Turning to `CC(C)[S+](=O)([O-])N1CCCC1c1nnc2n1CCNC2` (stereo not given), the outcome was inactive.

Turning to `CC(=O)NCCC(=O)N1Cc2ccccc2CC2(CCCN2CC2CCNC2)C1` (stereo not given), the result was inactive.

With `O=C(c1cc(C2CC2)nc2c1c(C1CCCN1)nn2-c1ccccc1)N1CCC(F)CC1` (stereo not given), the call was inactive.

As for `O=C1NCc2ccccc2CC12CCN(Cc1cnc3ccccc3c1)CC2`, the result was inactive.

`Cc1cc(Cl)ccc1-c1ccccc1CN`: the result was inactive.

Consider `CN1CC(=O)N(c2ccc(Cl)cc2)Cc2c(NCC3CC3)ncnc21`, for which the compound was called inactive.

`CC(C)S(=O)(=O)N1CCC(c2nnc3n2CCNC3)CC1`: the compound was classed as inactive.

As for `CN1CC(=O)N(C2CCNC2)Cc2c(NC3CCCC3)ncnc21` (stereo not given), the outcome was inactive.

Regarding `COc1ccc(CC(=O)N2Cc3ccccc3CC3(CCN(CC4CCNC4)C3)C2)cc1` (stereo not given), the call was inactive.

For `CN1CC(=O)N(C2CCCNC2)Cc2c(NC3CCCCCC3)ncnc21` (stereo not given), the compound was called inactive.

As to `CC(C)[S+](=O)([O-])N1CCN(c2ccc(Cl)nn2)C(=O)C1`, the compound was classed as inactive.

Regarding `COCCNC(=O)c1cc(-c2ccc(OC)cc2)nc2onc(C3CCNC3)c12` (stereo not given), the call was inactive.

For `c1ccc(CN2CC(Oc3ccc4c(c3)OCO4)C2)cc1`, the call was inactive.

For the compound `O=C(N1CCCC1)N1CCCC(c2nnc3n2CCNC3)C1` (stereo not given), the compound was called inactive.

Regarding `O=C1NCc2ccccc2CC12CCN(Cc1cccc(F)c1F)CC2`, the compound was classed as inactive.

As for `CN1CC(=O)N(C2CCCNCC2)Cc2c1ncnc2N1CCC(N2CCCCC2)CC1` (stereo not given), the call was inactive.

As for `CC(=O)Nc1ccc(CN2CC3(C2)C(=O)Nc2ccccc23)cc1`, the outcome was inactive.

With `CN1CC(=O)N(C2CCNC2)Cc2c(NCC3CCCCC3)ncnc21` (stereo not given), the outcome was inactive.

Consider `O=C1NCc2ccccc2CC12CCCN2Cc1ccc(Cl)cc1` (stereo not given), for which the compound was classed as inactive.

Take `CN1CC(=O)N(C2CCCNC2)Cc2c1ncnc2N1CCc2ccccc2C1` (stereo not given): the compound was called inactive.

Turning to `CN1CCC(C(=O)N2Cc3ccccc3CC3(CCCN(CC4CCNC4)C3)C2)CC1` (stereo not given), the call was inactive.

On to `CCCN1CCC2(Cc3ccccc3CN(C(=O)CCCC(=O)O)C2)C1` (stereo not given), for which the compound was classed as inactive.

Take `O=c1n(-c2cccc(Cl)c2)nc2n1CCN([S+](=O)([O-])c1ccccc1)C2`: the call was inactive.

For the compound `C/C(=C\c1ccccc1)CN1CCCC12Cc1ccccc1CNC2=O` (stereo not given), the result was inactive.

Take `O=C(C1CCCC1)N1Cc2ccccc2CC2(CCN(Cc3ccncc3)C2)C1` (stereo not given): the call was inactive.
